# HCMV antiviral – qHTS Assay for inhibitors of the human cytomegalovirus (HCMV). AID 1259415, 2018. 410,000 compounds, 4.5% hits. activity change, negative = inhibition, % at 57.5 µM. HFF cells, HCMV-luciferase reporter, 72 h; stronger effect = lower value; in the data active = activity change below about -60%; inconclusive = no clear call, values can overlap the other calls; inactive = above about -39%
#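 Inhibition of viral replication was scored as loss of reporter luminescence in HFFs infected with HCMV-luciferase (MOI 1 PFU/cell) for 72 h; compounds tested at 2 doses, normalized to buffer and Salinomycin controls.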
# HCV inh – qHTS Assay for Inhibitors of Hepatitis C Virus (HCV); AID 651820, 2012; Potency, µM (highest dose often 41.8 µM), for the others: at the top dose activity change, negative = inhibition, hits mostly inhibitors; Huh7.5.1 HCVcc-Cre infection, luciferase reporter, 44 h; 340,000 compounds, 3.4% hits; note: potency is the fitted concentration of half-maximal effect
#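 Cells (1,000/well) were plated 4 h before compound, then infected with HCVcc-Cre virus (~0.5 moi). After 44 h further culture, infection was read as luciferase luminescence following a 15 min substrate incubation at room temperature.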
# Marburg entry inh – qHTS for inhibitors of binding or entry into cells for Marburg Virus | 300,000 compounds, 1.8% hits | Marburg virus pseudotyped entry inhibition, cell reporter | Potency, µM (highest dose often 37.8 µM), for the others: top-dose activity change, negative = inhibition, usual class: inhibitors; calls by dose curve; tested in HEK293 cells; note: potency is the fitted concentration of half-maximal effect
# Lassa entry inh – qHTS for Inhibitors of binding or entry into cells for Lassa Virus; Lassa virus pseudotype entry inhibition, cell reporter; Potency, µM (doses to about 37.9 µM), inactives show at the highest dose activity change, negative = inhibition, usual class: inhibitors; 300,000 compounds, 1.2% hits; calls by dose curve; tested in HEK293 cells; note: potency is the fitted concentration of half-maximal effect; nearly all actives have a fitted effect of over 50% in size
# Pf growth 48h – Primary qHTS for delayed death inhibitors of the malarial parasite plastid, 48 hour incubation; 310,000 compounds, 5.9% hits; AID 504832, 2011; P. falciparum luciferase growth in erythrocytes, 48 h; Potency, µM (titrated, usually from 28.7 µM), for inactives: at the top dose activity change, negative = inhibition, hits mostly inhibitors; note: potency is the fitted concentration of half-maximal effect
#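 Firefly luciferase activity from engineered P. falciparum reports growth; inhibitors lower the luminescent signal. Cultures contained 2% hematocrit erythrocytes at 0.1% final parasitemia.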
# Pf growth 96h – Primary qHTS for delayed death inhibitors of the malarial parasite plastid, 96 hour incubation; AID 504834, 2011; P. falciparum luciferase reporter growth, 96 h; 320,000 compounds, 6.9% hits; Potency, µM (doses to about 28.7 µM), without a hit: top-dose activity change, negative = inhibition, hits mostly inhibitors; note: potency is the fitted concentration of half-maximal effect
#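 Erythrocytes infected with luciferase-expressing P. falciparum were dispensed at 2% hematocrit and 0.05% parasitemia (final), then incubated with compounds 96 hours at 37 C in 5% CO2. Luminescence after detection reagent addition reported growth.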
# * = called active by the depositor; ? = inconclusive; . = not tested or not shown; [ ] = remark or other dose. This is a sample that favours compounds with a hit; in the whole collection about 14% have one here. Unless noted, calls come from the whole dose curve; as a rule, active = well fitted inhibition curve with a large enough effect; inconclusive = small, poorly fitted or top-dose-only effect, or another doubt; inactive = no such curve, though single readings can be large or run the other way. % is set by controls: 0 for no effect and ±100 for the full control effect.
SMILES,HCMV antiviral,HCV inh,Marburg entry inh,Lassa entry inh,Pf growth 48h,Pf growth 96h
Clc1cccc(CNc2ncnc3c2nc2n3CCCC2)c1,-39,.,.,?,.,.
CCN1CCN(c2ccc(S(=O)(=O)N3CCCCC3)cc2NC(=O)COc2ccc(F)cc2Cl)CC1,-9,?,?,?,7.4µM*,?
CC(=O)c1c(C)[nH]c(C(=O)COC(=O)c2ccc(C)s2)c1C,33,4%,8%[46.1 µM],11%[46.1 µM],.,.
COc1ccc(C(C(=O)NC2CCCC2)N(Cc2cccnc2)C(=O)Cc2cccs2)cc1OC (stereo not drawn),4,18%,1%[46.1 µM],22%[46.1 µM],-14%,-8%
O=C1C(=C2SCCCS2)CC/C1=C\c1ccc(F)cc1,-91*,0%,2.5µM*,1.1µM*,4%,80%
COc1ccc(N(CC(=O)NCc2ccco2)S(=O)(=O)c2ccc(OC)c(OC)c2)cc1,0,14%,0%,-2%,.,15µM*
C/C(=N\Nc1cc(N2CCOCC2)ncn1)c1ccccc1,-11,-13%,.,.,0%,?
CS(=O)(=O)c1ccc2nc(NC(=O)c3cccs3)sc2c1,76,-3%,2.2µM*,?,41%,146%
CCOc1cc(N2CCOCC2)c(OCC)cc1NS(=O)(=O)c1ccc2c(c1)CC(=O)N2,1,.,.,.,.,.
Cc1ccc([N+](=O)[O-])cc1NC(=O)CNC1CCCCC1,10,-24%,-12%,9%,12µM*,-12%
N=c1c2c(ncn1CCN1CCOCC1)Oc1cc(O)ccc1C2c1ccccc1 (stereo not drawn),0,-15%,?,?,?,?
COc1ccc(NC(=O)Cn2nnc(C(=O)NCCc3ccccc3)c2N)c(OC)c1,?,-21%,.,.,0%,29%
COC(=O)c1ccc(OCC2c3cc(OC)c(OC)cc3CCN2C(=O)c2ccccc2C)cc1 (stereo not drawn),13,.,.,-4%[46.1 µM],.,.
N#C/C(=C(/O)COC(=O)CCCNC(=O)c1ccc(Cl)cc1)c1nc2ccccc2[nH]1,-93*,-5%,?,?,13%,-3%[5.75 µM]
O=C(CN1CCN(C(=O)c2ccco2)CC1)Nc1ccc(Cl)c(S(=O)(=O)N2CCOCC2)c1,-37,-10%,5%[46.1 µM],-2%,12µM*,-83%
O=C(Nc1nc2ccccc2s1)c1cnccn1,126,-12%,6.5µM*,?,.,284%
COc1ccccc1OCC(=O)NCC1(N2CCOCC2)CCCCC1,106,.,-15%[46.1 µM],-11%[46.1 µM],.,.
CC(=O)c1c(C)[nH]c(C(=O)N2CCc3ccccc32)c1C,221,0%,0%,-4%,4%,?
CCC(Sc1nc2cc(OC)c(OC)cc2c(=O)n1Cc1ccco1)C(=O)NCCOC (stereo not drawn),88,-25%,-26%,2%,?,?
Cc1cc(N2CCCC(C(=O)Nc3cccc(Cl)c3)C2)n2ncnc2n1 (stereo not drawn),38,-15%,-22%,6%,-2%,15µM*
Cc1ccc(NC(=O)CC2Sc3ccccc3NC2=O)c(Br)c1 (stereo not drawn),-10,.,?,?,.,.
CC1CCCN(c2nc(NCc3ccco3)nc(N)c2[N+](=O)[O-])C1 (stereo not drawn),-102*,?,?,?,-22%,?
CN(CC(=O)Nc1ccc(N2CCOCC2)cc1)C(=O)CCc1cc(C(C)(C)C)c(O)c(C(C)(C)C)c1,-31,-7%,-3%,0%,3.3µM*,9.3µM*
CC(=O)Nc1ccc(CN(C)c2c(C)nc3ccc(C(=O)N4CCN(c5ccccc5)CC4)cn23)cc1,1,.,.,.,.,.
O=C(Nc1ccc(N2CCOCC2)cc1)c1cc2c(s1)CCCC2,?,4µM*,?,-14%[46.1 µM],-33%[1.15 µM],-2%
SMILES,HCMV antiviral,HCV inh,Marburg entry inh,Lassa entry inh,Pf growth 48h,Pf growth 96h
CCCCC(=O)Nc1nc(-c2ccc(S(=O)(=O)N3CCOCC3)cc2)cs1,-90*,?,-25%,?,?,?
CCN(CC)CCCOC(=O)C(OC(C)C)(c1ccccc1)c1ccccc1,-37,7.1µM*,12µM*,16µM*,?,27%
CCOc1ccc(Br)cc1C(=O)N/N=C/c1ccccn1,.,?,?,6%[46.1 µM],9.3µM*,?
Cc1cc(C(=O)OCC(=O)N(CC(C)C)c2c(N)n(Cc3ccccc3)c(=O)[nH]c2=O)c2ccccc2n1,22,?,5%,-13%,?,?
CC(=O)Nc1ccc(C(=O)Nc2ccc3c(c2)OCO3)cc1,34,7%,9%,10%,31%,2.3µM*
Cc1ccc(OCCCCn2c(CCNC(=O)C(C)(C)C)nc3ccccc32)cc1,-11,.,?,-18%[46.1 µM],.,.
O=C(Nc1ccccc1)c1cc(S(=O)(=O)N2CCCCC2)ccc1N1CCOCC1,-11,1%,.,.,?,?
CCc1cccc(C)c1Nc1c(-c2cccc(O)c2)nc2nc(C)cc(C)n12,-15,.,-2%[46.1 µM],?,.,.
Cc1ccc(-c2nc3nc(C)cc(C)n3c2Nc2ccc3c(c2)OCCO3)cc1,50,.,?,-6%[46.1 µM],.,.
O=C(Nc1ccc([N+](=O)[O-])cc1)Nc1ccc2c(c1)OCCO2,-13,?,?,?,181%,-10%
COc1cccc(C2C(C(C)=O)=C(C)Nc3ncnn32)c1 (stereo not drawn),.,27%,4%,20%,-2%,79%
COc1ccc2c(c1)N(C[C@H](C)CN(C)C)c1ccccc1S2,2,-19%,.,.,.,.
COc1cc(CN(C)CC2CCCN(CCc3ccc(F)cc3)C2)c(Cl)cc1O (stereo not drawn),17,?,.,.,12µM*,?
Cc1ccnc(NC(=O)Nc2ccc(F)cc2)c1,43,13%,?,-22%,195%,39%
CN1CCN(c2ccccc2NC(=O)COc2ccc(Br)cc2)CC1,-7,-26%,-23%,23%,.,1.9µM*
COc1ccccc1N(C)S(=O)(=O)c1ccc(Cl)c(C(=O)NCC2(N(C)C)CCCCC2)c1,-11,?,?,-21%,?,9.3µM*
CCCOc1ccc(C(=O)Nc2nc(C)c(Cc3ccc4c(c3)OCO4)s2)cc1,?,3.5µM*,35%,10%,10µM*,?
CCOc1ccc(NC(=O)Cn2c(=O)n(-c3ccccc3)c(=O)c3ccc(C(=O)NCc4ccc5c(c4)OCO5)cc32)cc1,-35,.,?,-12%[46.1 µM],.,.
Cc1ccc(S(=O)(=O)N2CCN(C(=S)NCC3CCCO3)CC2)cc1 (stereo not drawn),?,4%,-17%,-2%,3.7µM*,3.3µM*
CCOC(=O)C1=C(C)N=C2c3ccccc3C(=O)C2C1c1ccc(Cl)cc1 (stereo not drawn),-80*,16µM*,?,?,10µM*,10µM*
COc1cc2nc(N(CCCN(C)C)C(=O)c3ccc(S(=O)(=O)N(C)C4CCCCC4)cc3)sc2cc1OC,-8,-12%,?,?,?,?
CC(C)(C)Nc1oc(-c2ccccc2)nc1-c1ccc(C(F)(F)F)cc1,.,.,-17%[14.2 µM],.,.,.
COc1cc(NC(=O)N2CCc3nc(Nc4cc(Cl)cc(Cl)c4)ncc3C2)cc(OC)c1OC,-25,.,.,.,.,.
